Data published in PubChem BioAssay (NCI).
About 79,000 compounds went through this panel and 15% of them were active in at least one assay; those are over-represented in the sample as a whole. Values without a mark were called inactive. Calls of active or inactive are those of the source. No stated cut-off is given here; in the data, active means growth inhibition above about 70%; inactive means the rest.

What was measured:
[1] = NCI Yeast Anticancer Drug Screen. Data for the rad50 strain (AID 155);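 further: 0% = growth of vehicle-only cultures of the same strain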; conditions: S. cerevisiae rad50 strain growth inhibition, hits give high values
Procedure, shortened: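 Relative growth inhibition (compound vs vehicle) was measured in yeast with a defined repair-gene alteration.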

[2] = NCI Yeast Anticancer Drug Screen. Data for the mec2-1 strain (AID 157); conditions: S. cerevisiae mec2-1 strain, hits give high values
Procedure, shortened: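 Using mec2-1 yeast: add compound, measure growth, express inhibition versus vehicle-treated cultures.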

[3] = NCI Yeast Anticancer Drug Screen. Data for the sgs1 mgt1 strain (AID 161);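 further: 0% = growth of cultures given vehicle only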; conditions: S. cerevisiae sgs1 mgt1 strain, hits give high values
Procedure, shortened: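 Yeast cells carrying a defined DNA-repair defect were exposed to test compounds. Growth inhibition was measured relative to vehicle-treated controls.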

[4] = NCI Yeast Anticancer Drug Screen. Data for the cln2 rad14 strain (AID 165);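 further: 0% = growth equal to vehicle treated cultures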; conditions: S. cerevisiae cln2 rad14 strain, hits give high values
Procedure, shortened: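 Yeast strain cln2 rad14, bearing defects in cell cycle control and DNA repair, serves as the test system; values reflect growth inhibition compared with vehicle.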

[5] = NCI Yeast Anticancer Drug Screen. Data for the bub3 strain (AID 167); conditions: S. cerevisiae bub3 mutant strain, hits give high values
Procedure, shortened: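 Screening used yeast with an engineered genetic alteration affecting cell cycle control. Compound-exposed cultures were compared with vehicle cultures, and reduced growth was taken as inhibition.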

[6] = NCI Yeast Anticancer Drug Screen. Data for the mlh1 rad18 strain (AID 175); conditions: S. cerevisiae mlh1 rad18 strain growth inhibition, hits give high values
Procedure, shortened: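 Steps: expose repair-defective yeast to compound; measure growth; express inhibition against vehicle-treated controls.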

[7] = at 5.0 µM (retest, dose inferred, filed as 0.5)
[8] = at 50.0 µM (retest, dose inferred, filed as 5.0)

| SMILES | growth inhibition [1, 7] | growth inhibition [1, 8] | growth inhibition ([1]; at 50.0 µM) | growth inhibition [2, 7] | growth inhibition [2, 8] | growth inhibition ([2]; at 50.0 µM) | growth inhibition [3, 7] | growth inhibition [3, 8] | growth inhibition ([3]; at 50.0 µM) | growth inhibition [4, 7] | growth inhibition [4, 8] | growth inhibition ([4]; at 50.0 µM) | growth inhibition [5, 7] | growth inhibition [5, 8] | growth inhibition ([5]; at 50.0 µM) | growth inhibition [6, 7] | growth inhibition [6, 8] | growth inhibition ([6]; at 50.0 µM) |
| --- | --- | --- | --- | --- | --- | --- | --- | --- | --- | --- | --- | --- | --- | --- | --- | --- | --- | --- |
| CC(C)C(O)(C(=O)OCN1C(=O)C2C3C=CC(C2C1=O)C1C2C(=O)N(COC(=O)C(O)(C(C)C)C(C)O)C(=O)C2C31)C(C)O (configuration not stated) | 0% | -7% | 28.5% | -2% | 11% | 52% | -7% | 17% | 37.9% | 0% | -2% | 18.1% | 5% | 9% | -2% | -3% | 2% | 30.6% |
| O=C(CC(=O)c1cccnc1)c1cccnc1 | 6% | 98% (active) | 98.8% (active) | 9% | 98% (active) | 98% (active) | 7% | 98% (active) | 98.5% (active) | 5% | 98% (active) | 76.7% (active) | 8% | 98% (active) | 97.7% (active) | 7% | 98% (active) | 99% (active) |
| N#CC1Sc2ccccc2N1C(=O)c1ccccc1 (configuration not stated) | -2% | 3% | 96.6% (active) | -15% | -6% | 91% (active) | -2% | -19% | 93% (active) | -12% | -19% | 78% (active) | -10% | 4% | 84.2% (active) | -12% | -5% | 98% (active) |
| O[C@H]1c2cccn2-c2ccccc2S[C@H]1c1ccccc1 | 12% | 99% (active) | 98.8% (active) | -6% | 99% (active) | 98.8% (active) | 3% | 97% (active) | 98.8% (active) | 6% | 99% (active) | 98.8% (active) | 10% | 98% (active) | 98.5% (active) | -4% | 99% (active) | 99% (active) |
| Cc1nc2[nH]cc(C)c2c(=O)[nH]1 | 6% | -11% | -24.8% | -4% | -14% | -2.25% | -1% | -7% | 4.1% | -11% | -4% | 35.1% | 2% | -15% | 4.6% | -10% | -14% | -8.2% |
| COC(=O)C(O)(/C(=N\O)c1ccccc1)c1ccccc1 (configuration not stated) | 0% | 0% | 4.8% | 0% | -1% | 16.7% | 5% | 0% | 25.6% | -1% | -5% | 71.1% (active) | 0% | -8% | 29.1% | 0% | -2% | 8.35% |
| O=C1CCCCCCC2=C1C(Sc1ccccc1)CC2 (configuration not stated) | -27% | 34% | 78.8% (active) | -6% | 25% | 52.4% | -16% | 35% | 75.2% (active) | 13% | 28% | 45.6% | 3% | 69% | 60.1% | -13% | 80% (active) | 54.1% |
| O=C1C=C(Cl)C(=O)C(Cl)=C1Cl | -14% | 99% (active) | 99.2% (active) | 11% | 99% (active) | 99.3% (active) | 12% | 99% (active) | 99.2% (active) | -25% | 91% (active) | 98.7% (active) | 8% | 99% (active) | 99% (active) | 3% | 99% (active) | 98.8% (active) |
| COc1ccc(-c2cc(-c3ccc(OC)cc3OC)[n+](C)c(-c3ccc(OC)cc3OC)c2)cc1 | 97% (active) | 98% (active) | 90% (active) | 98% (active) | 99% (active) | 93% (active) | 98% (active) | 99% (active) | 86.2% (active) | 97% (active) | 98% (active) | 88.2% (active) | 98% (active) | 99% (active) | 81.8% (active) | 97% (active) | 99% (active) | 93% (active) |
